# Screening data: PubChem, several laboratories
# Shown are actives, neighbours in structure and some others; about 2.5% of the full set was active somewhere.
# AI-2 QS modul = modulators of Vibrio harveyi AI-2 quorum sensing system. Vibrio harveyi JMH597 AI-2 luminescence/OD600 ratio, 9 h; active compounds read low; strain lacks LuxN and CqsS sensors; 0 = neutral-control median. activity change, % at 7.5 µM. actives 0.4% (n = 300,000). AID 2094; in the data active = activity change below about -75%, passing the limit was not always enough;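 also: luminescence divided by OD600 gain over 9 h not by final OD600 alone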
# Efflux pump inh = blocks antifungal efflux pumps in multiplex yeast assay | S. cerevisiae Candida pump triplex, Nile Red efflux | inhibition, % at 10 µM | actives 0.44% (n = 330,000);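 active = plate passing quality check with inhibition over a set limit, or well fluorescence over plate mean plus 4 SD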;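 also: Nile Red retained in pooled yeast measured as flow cytometry median fluorescence; 0% = buffer negative control and 100% = Enniatin B positive control; higher means more Nile Red kept so more efflux inhibition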
# ATG4B inhibitor = blocks human ATG4B protease cleavage of LC3 substrate; ATG4B cleavage of LC3-PLA2, NBD-HPC fluorescence, 1 h; inhibition, % at 8.33 µM; actives 0.51% (n = 340,000); AID 504462; in the data active = inhibition above about 40%
# Target sequence (Q9Y4P1 whole entry, looked up): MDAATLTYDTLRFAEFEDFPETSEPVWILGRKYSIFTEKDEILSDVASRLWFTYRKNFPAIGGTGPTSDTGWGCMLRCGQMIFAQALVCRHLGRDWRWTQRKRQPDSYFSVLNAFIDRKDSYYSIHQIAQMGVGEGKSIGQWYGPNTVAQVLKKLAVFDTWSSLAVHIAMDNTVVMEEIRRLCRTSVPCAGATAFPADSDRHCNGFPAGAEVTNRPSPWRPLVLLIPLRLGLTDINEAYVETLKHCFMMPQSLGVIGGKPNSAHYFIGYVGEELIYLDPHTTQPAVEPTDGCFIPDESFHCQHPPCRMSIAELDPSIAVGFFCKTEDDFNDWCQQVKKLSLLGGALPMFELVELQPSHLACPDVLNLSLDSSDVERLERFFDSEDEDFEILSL
# Mot1-301 SUMO = SUMOylation pathway inhibition by Mot1-301 growth rescue; S. cerevisiae Mot1-301 growth rescue, ATP luminescence, 38.5C; percent above DMSO median, 100 means doubled; actives 1% (n = 320,000); AID 2716; growth rescue, % at 18.8 µM;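 active = every valid replicate shows activation above 250% relative to neutral control wells; inactive = the rest, any valid replicate at or below 250%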;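 also: OY570 slx delta 5 strain wells were the positive control but not used for scaling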
# V-ATPase pHluor = alters yeast V-ATPase proton transport | AID 504577 | S. cerevisiae, pHLuorin cytosolic pH fluorescence | actives 0.37% (n = 350,000) | response, % at 10 µM; in the data active = response mostly above about 7.3%, no sharp cut-off; inactive = mostly below about 5.4%; also: actives read high
# ATG4B confirm = confirmation of human ATG4B inhibitors; shares compounds with ATG4B inhibitor; inhibition, % at 8.33 µM; AID 504757; ATG4B protease fluorescent substrate cleavage assay; actives 92% (n = 320); in the data active = inhibition above about 39%
# PLA2 ctr = inhibits human PLA2, flagging false ATG4B inhibitors. shares compounds with ATG4B inhibitor. purified PLA2, NBD-C6-HPC fluorescence, 45 min. inhibition, % at 8.33 µM. actives 66% (n = 1,600); in the data active = inhibition above about 50%
# V-ATPase pH SP = regulators of yeast V-ATPase proton transport; S. cerevisiae pHLuorin cytosolic pH; response, % at 10 µM; shares compounds with V-ATPase pHluor; AID 602197; actives 2% (n = 980); in the data active = response above about 24%;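 also: plate controls were vehicle wells for no effect and positive control wells for full effect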
# * hit, by the source's call; nt = no result shown; ! = repeats disagree.
SMILES,AI-2 QS modul,Efflux pump inh,ATG4B inhibitor,Mot1-301 SUMO,V-ATPase pHluor,V-ATPase pH SP,others
COC(=O)C1=C(c2ccc(F)cc2OCc2ccccc2)C[C@@H]2CC[C@H]1N2C(=O)NCCOc1ccccc1Cl,nt,0.4,3.9,3.6,-2.1,nt,
COc1c(C)cc(C(=O)C2CCCN(Cc3cccc(C)n3)C2)cc1C (centres undefined),1.8,0.0,-7.6,20.0,9.2*,-6.1,
C[C@]12CCC(=O)C=C1CC[C@@H]1C2CC[C@]2(C)C(=O)CCC12 (some centres undefined),3.2,0.0,-0.3,37.1,1.2,nt,
COc1ccccc1NC(=O)c1cn(CCC#N)nc1-c1cccc(Cl)c1,3.9,0.0,-6.0,0.0,-5.5,nt,
CC12CC(=O)C3C(CCC4CC(=O)C=CC43C)C1CCC2=O (centres undefined),nt,nt,-5.9,nt,-2.7,nt,
CN1C(=O)N(C)C(=O)C2(Cc3cc(NC(=O)c4ccc(F)cc4)ccc3N3CCCC32)C1=O (centres undefined),17.4,0.1,-4.3,14.1,0.2,nt,
CCCCCCCCCCCCCCCC[n+]1ccccc1,nt,nt,59.0*!,nt,7.4,nt,ATG4B confirm=39.2*;PLA2 ctr=37.6
COCCNCCOc1ccc(C(C)(C)c2ccccc2)cc1,9.7,0.8,-0.5,125.9,12.5*,-1.5,
CC12CCC(=O)C=C1CCC1C2CCC2(C)C1CCC2(O)CC#N (centres undefined),nt,nt,-0.4,nt,12.4*,3.1,
O=c1c2ccccc2nc(SCC2CCCCO2)n1-c1ccccc1 (centres undefined),22.4,0.0,49.8*,87.1,-0.4,nt,PLA2 ctr=38.2
COC(=O)C1=C(c2ccc(F)cc2OCc2ccccc2)C[C@@H]2CC[C@H]1N2C(=O)NCc1ccccc1Cl,nt,0.6,42.6*,9.7,-2.9,nt,PLA2 ctr=62.2*
O=C(Nc1ccccc1)c1c(O)[nH]c(=S)[nH]c1=O,26.1,-0.1,-1.2,-5.5,13.4*,-0.6,
Cc1ccc(C2(O)CCN3CCCCC32)cc1 (centres undefined),31.0,0.1,-4.7,nt,11.5*,0.3,
COc1ccc(/C=C/C=C2C(=O)NC(=S)NC2=O)cc1,nt,nt,-5.3,nt,7.7,nt,
CC(=O)Nc1cc(C(=O)N2CCC3(CC2)OCCO3)ccc1S(=O)(=O)c1ccc(C)cc1,27.3,0.1,-3.6,3.9,1.2,nt,
COc1ccccc1N1CCN(CCc2ccccc2)CC1,3.6,-0.1,7.9,157.1,-2.1,nt,
CC(=O)Nc1cc(C(=O)N2CCC3(CC2)OCCO3)ccc1S(=O)(=O)c1ccc(Cl)cc1,11.8,-0.3,3.4,-21.6,8.8*,7.5,
c1ccc2c(c1)[IH]c1ccccc1-2,nt,nt,10.3,nt,-0.5,nt,
Cc1cccc(NC(=O)COC(=O)c2cc(C)n(C3CC3)c2C)c1,nt,0.3,-1.2,-8.4,6.2,nt,
Cc1cc(OCC(=O)NCC(O)c2ccccc2)c2c3c(c(=O)oc2c1)CCCC3 (centres undefined),-2.3,0.3,52.3*,-2.1,-0.1,nt,PLA2 ctr=55.5*
COC(=O)[C@@]1(C#N)[C@@H]2C=CC(C(C)=O)=CN2[C@@H](C(N)=O)[C@@H]1c1ccc(F)cc1,2.6,-0.1,-7.5,-5.9,5.9,nt,
Cc1cc(C(=O)C[N+]23CCN(CC2)CC3)c(C)n1-c1ccc(Br)cc1,-3.3,-0.2,14.7,-11.0,9.2*,0.3,
CN1C(=O)C(=Cc2ccccc2OCc2ccccc2Cl)C(=O)N(C)C1=O,0.2,0.0,50.3*,19.9,2.6,nt,PLA2 ctr=51.8*
Cc1ccc(-n2c(O)c(/C=C/C=Nc3ccccc3)c(=O)[nH]c2=O)cc1,15.7,0.0,0.4,-24.5,84.5*,-15.5,
COC(=O)C1=C(c2ccc(OC(F)(F)F)cc2)C[C@@H]2CC[C@H]1N2C(=O)NC1CCCCC1,nt,-0.2,-5.8,16.2,3.0,nt,
